# Source: publication PMC5540273 (PLoS ONE, 2017)
# Assays:
# Conditions in all cases: concentration: 1 μM, replicates: in singlicate; n = 1
# [1] = system: PIK3CG
# [2] = system: T1, PIK4CB
# T1 construct: gene PI4KB
# [3] = system: PIKFYVE
# [4] = system: PIM1
# [5] = system: PIM2
# [6] = system: PIM3
# [7] = system: PIP5K1A
# [8] = system: PIP5K1C
# [9] = system: PIP5K2B
# [10] = system: T2, PIP5K2C
# T2 construct: gene PIP4K2C
# 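Note: KINOMEscan kinase panel screen.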
SMILES,%Inh [1] [%],%Inh [2] [%],%Inh [3] [%],%Inh [4] [%],%Inh [5] [%],%Inh [6] [%],%Inh [7] [%],%Inh [8] [%],%Inh [9] [%],%Inh [10] [%]
Cc1c(Cn2c(C)nn3c(=O)cc(N4CCO[C@H](C)C4)nc23)cccc1C(F)(F)F [GSK2373690],21,0,0,0,0,0,0,13,12,9
CN(C)c1cc(-c2ccc3c(N)n[nH]c3c2)nc(N)n1 [GSK2219329],0,0,0,14,0,0,0,19,0,0
COc1cc2ncn(-c3cc(OCc4ccncc4)c(C(N)=O)s3)c2cc1OC [GSK336313],12,0,0,0,0,0,0,30,22,0
CCCNC(=O)Nc1ccc(Oc2ncnc3ccn(C)c23)cc1,12,0,0,0,5,0,0,17,47,27
OCCCNc1nccc(-c2c(-c3cccc(C(F)(F)F)c3)nn3cc(C(F)(F)F)ccc23)n1 [GW630813],0,0,0,9,0,0,30,66,2,38
Nc1n[nH]c2nnc(-c3ccccc3)c(-c3ccccc3)c12 [GW554060],0,0,12,0,0,0,11,47,14,14
Cl.NS(=O)(=O)c1cccc(Nc2cc(-c3ccc(F)cc3)n[nH]2)c1 [GW824645],0,26,0,0,8,0,3,59,0,0
O=C(NCCNc1ccnc(Nc2ccc(F)cc2)n1)Nc1ccc2c(c1)OCO2 [GSK1379882],10,17,8,21,0,11,7,66,0,24
O=C1NC(=O)C(c2ccccc2)=C1Nc1cccc(O)c1 [SB-390534],5,22,0,0,0,0,5,0,13,0
Cc1nnc(-c2ccc3ncn(-c4ccc(S(C)=O)cc4)c3c2)o1 (centres unmarked),0,0,19,4,1,11,0,18,5,55
CCC(=O)c1c(-c2ccccc2)c2cc(Cl)ccc2c(=O)n1Cc1cc(S(C)(=O)=O)n(CC(N)=O)n1,0,0,17,18,2,9,0,33,8,19
CCCC(=O)Nc1n[nH]c2ncc(-c3cccc4ccccc34)cc12 [SB-642057],10,39,0,10,0,2,0,34,0,13
Cc1ccc(Oc2ccc(Nc3ncnc4cc[nH]c34)cc2C)cn1,7,42,1,41,7,36,7,0,0,0
COc1cc2nccc(Nc3ccc(OCc4ccc(NC(C)=O)cc4)cc3)c2cc1OC.Cl [GW440135],7,4,0,8,0,0,15,32,22,25
O=C(Nc1n[nH]c2nc(-c3ccccc3)c(Cl)cc12)C1CC1 [SB-734909],45,2,0,0,3,1,8,38,13,14
FC(F)(F)c1ccc(-c2ncn(CCCN3CCOCC3)c2-c2ccncc2)cc1 [SB-217780],34,0,0,15,0,13,0,36,0,27
Nc1ncnc2c1ncn2-c1cccc2ccccc12 [SKF-97184],3,0,40,0,32,0,0,11,0,0
COc1cc2nccc(Nc3cccc(Oc4ccccc4)c3)c2cc1OC.Cl [GW284543],0,0,29,0,0,0,0,48,18,8
O=C(NCc1cccs1)c1cc(C(=O)c2c(Cl)cccc2Cl)c[nH]1 [GW823670],0,0,0,5,0,0,34,0,4,0
O=C(Nc1n[nH]c2cc(-c3ccccc3F)ccc12)C1CC1 [SB-733371],6,0,10,0,0,0,32,0,24,0
CCn1c(-c2ccoc2)nc2cnccc21 [SB-733887],0,20,3,0,0,36,11,0,0,32
CN1C(=O)C(Nc2ccccc2)=C(c2ccccc2)C1=O [SB-300079],10,0,9,0,0,0,42,23,0,20
CCC(=O)c1c(-c2ccccc2)c2cc(Cl)ccc2c(=O)n1Cc1cc(S(C)(=O)=O)n(CCC(C)(C)O)n1,17,0,0,15,2,16,0,0,20,0

SMILES,%Inh [1] [%],%Inh [2] [%],%Inh [3] [%],%Inh [4] [%],%Inh [5] [%],%Inh [6] [%],%Inh [7] [%],%Inh [8] [%],%Inh [9] [%],%Inh [10] [%]
CCc1ccc(-c2ccc3c(c2)-c2nn(C)cc2S(=O)(=O)N3C)cc1,0,0,16,0,12,0,0,35,0,9
COc1ccc(-n2cnc3c(N)ncnc32)cc1 [SKF-97236],51,23,0,19,0,0,0,33,6,6
COc1cc(Nc2nccc(N3CCC(NC(=O)C4COc5ccccc5O4)C3)n2)cc(OC)c1OC (centres unmarked) [GSK1379761],0,0,21,0,0,0,51,0,6,89
COc1cccc(C2=C(N(C)c3ccccc3)C(=O)NC2=O)c1 [SB-334865],0,0,2,0,0,0,0,70,6,30
Cc1ccccc1COc1cc(-n2cnc3cc(Cl)ccc32)sc1C(N)=O [GW813349],24,0,0,2,18,0,24,37,0,24
COc1cc2ncn(-c3cc(OCc4ccc(S(C)(=O)=O)cc4)c(C(N)=O)s3)c2cc1OC [GW869979],26,18,14,0,0,0,0,39,16,0
CCC(=O)c1c(-c2ccccc2)c2cc(Cl)ccc2c(=O)n1Cc1cc(C(=O)NC2CC2)n(C)n1,0,0,25,0,0,11,0,0,32,12
Cl.c1ccc(Cn2cnc3cc(Nc4ncnc5ccccc45)ccc32)cc1 [GW272142],0,0,6,0,0,0,0,38,0,17
CCn1c(-c2nonc2N)nc2ccccc21 [SB-693162/GW549034],0,29,0,0,0,8,23,8,0,0
Nc1ncnc2c1ncn2-c1ccc(Cl)cc1 [AH2635],47,0,0,0,0,0,17,57,10,23
COc1cccc(C2=C(Nc3cccc(C(=O)O)c3)C(=O)NC2=O)c1 [SB-390770],5,0,0,0,0,0,5,56,4,23
COc1cc2ncn(-c3cc(OCCCc4ccccc4)c(C(N)=O)s3)c2cc1OC [GSK205189],0,0,0,0,0,0,0,69,0,9
COc1ccc(-c2coc3ccc(-c4nnc(SCc5cccc(C#N)c5)o4)cc23)cc1,0,29,0,12,20,17,0,0,4,9
COc1ccc(Nc2nccc(N3CCC(NS(=O)(=O)c4ccc(NC(C)=O)cc4)C3)n2)cc1 (centres unmarked) [GSK1379729],11,14,11,0,0,0,0,49,9,62
O=C(Nc1n[nH]c2nc(-c3ccccc3)c(Br)cc12)C1CC1 [SB-708998],0,0,0,4,0,0,0,14,33,0
O=c1cc(N2CCOCC2)nc2n(Cc3ccc(F)c(Cl)c3)ccn12 [GSK2297099],23,20,0,11,0,19,0,0,0,0
COC(=O)c1c(-c2ccccc2)c2cc(Br)ccc2c(=O)n1Cc1ccc(S(C)(=O)=O)cc1,1,5,0,9,14,9,19,0,23,0
Cn1c(=O)c(F)c(Nc2ccc(I)cc2F)c2c(=O)n(OC[C@H](O)CO)cnc21,0,0,6,5,13,0,11,22,9,12
CN1C(=O)C(Nc2cc(Cl)c(O)c(Cl)c2)=C(c2ccc(Cl)cc2)C1=O [SB-404321],10,36,24,0,0,0,0,27,0,30
COc1ccc(CNC(=O)NC2CCN(c3ccnc(Nc4ccc(F)cc4)n3)C2)cc1 (centres unmarked) [GSK1379706],7,17,0,12,0,0,44,63,20,54
Nc1nccc2scc(-c3ccc4c(c3)CCN4C(=O)Cc3ccccc3)c12 [GSK2576924],5,20,0,20,0,3,3,29,15,13
COC(=O)c1c(-c2ccccc2)c2cc(Br)ccc2c(=O)n1Cc1ccc(NC(=O)CCC(=O)O)cc1,7,0,5,4,24,3,4,0,35,0
Nc1ncnc2c1ncn2-c1cccc(F)c1 [SKF-97560],14,14,17,1,18,0,6,0,9,0

SMILES,%Inh [1] [%],%Inh [2] [%],%Inh [3] [%],%Inh [4] [%],%Inh [5] [%],%Inh [6] [%],%Inh [7] [%],%Inh [8] [%],%Inh [9] [%],%Inh [10] [%]
Cc1cc(Nc2nc(-c3cccc(C)n3)nc3ccccc23)ccn1 [GW872411],0,0,53,0,0,0,2,0,0,0
CCC(=O)c1c(-c2ccccc2)c2cc(Cl)ccc2c(=O)n1Cc1cc(S(C)(=O)=O)n(CC(F)F)n1,0,0,0,0,0,0,2,9,0,0
Cc1cccc(-c2nc(Nc3ccc4c(cnn4C)c3)c3ccccc3n2)n1 [GW876731],0,26,91.5,8,1,21,0,0,0,0
Cc1nc(N(C)[C@H]2CN(C(=O)CC#N)CC[C@H]2C)c2cc[nH]c2n1,0,0,2,0,0,0,0,0,0,0
COc1ccc(-c2cc3c(C)nc(N)nc3n([C@H]3CC[C@H](OCCO)CC3)c2=O)cn1,,96.1,11,0,44,0,0,1,2,9
COc1cc(Nc2nccc(N3CCC(NC(=O)C(C)c4ccc(Cl)cc4)C3)n2)cc(OC)c1OC (centres unmarked) [GSK1379757],2,0,0,0,0,0,42,35,3,79
Cc1nnc(-c2ccc(C)c(-c3ccc(C(=O)O)cc3)c2)o1 [GW608005],0,0,0,18,0,0,0,6,0,0
CCc1nc(-c2cccc(C)c2)c(-c2ccncc2)s1,0,0,39,17,0,29,0,36,19,25
Cc1cccc(-c2cc(-c3c[nH]nc3-c3ccccn3)ccn2)c1 [GW679395],0,0,0,20,0,0,35,54,0,39
Nc1n[nH]c2ncc(-c3ccccc3)cc12 [SB-517081],0,0,0,12,0,0,0,38,9,23
Nc1nc(N)c2nc(-c3ccccc3)[nH]c2n1 [SKF-12778],8,19,12,0,5,0,0,47,8,35
Fc1cccc(CSc2nnc(-c3ccc4c(c3)CCO4)o2)c1,10,2,7,13,18,9,13,5,34,0
CCS(=O)c1ccc(-c2coc3ccc(-c4nnc(C)o4)cc23)cc1 (centres unmarked),0,19,3,6,27,11,0,13,0,93
COc1cc2ncn(-c3cc(OCc4ccncc4Br)c(C(N)=O)s3)c2cc1OC [GW854278],55,23,17,0,0,2,0,86,41,81
CCS(=O)(=O)c1ccc(OC)c(Nc2ncc(-c3ccc(F)cc3)o2)c1.Cl [GW591947],0,0,0,0,0,0,0,23,3,2
CCC(=O)c1c(-c2ccccc2)c2cc(Cl)ccc2c(=O)n1Cc1ccc(C(=O)O)cc1,0,0,0,0,0,0,18,15,0,16
CC(C)(C)c1ccc(C(=O)Nc2cn3cc(-c4ccccc4)ccc3n2)cc1,0,0,27,30,0,19,0,32,6,54
COC(=O)c1c(-c2ccccc2)c2cc(C)ccc2c(=O)n1Cc1ccccc1,0,0,0,2,0,0,13,20,5,1
Cc1ccc(-c2ccc3c(ccc4sc5c(c43)NC[C@@H](C)N=C5N(C)C)n2)cn1,0,0,42,0,0,0,0,0,0,0
Nc1nc(-c2ccccc2F)c(-c2ccnc3ccccc23)s1 [GW560459],0,0,0,0,0,3,13,46,4,59
C[C@@H]1CC[C@H](C(=O)NC2CCCCC2)CN1c1cc(-c2ccc3c(N)n[nH]c3c2)nc(N)n1 [GSK2291363],0,0,0,22,0,8,100,53,52,30
Cc1nn2c(=O)cc(N3CCOCC3)nc2n1Cc1cccc(Cl)c1Cl [GSK2342769],69,0,62,0,0,0,0,12,5,1
COc1cc(OC)cc(-c2cc3cnc(N)nc3nc2NC(=O)NC(C)(C)C)c1,5,0,44,0,0,0,37,0,0,0
